# Experimental data: PubChem BioAssay AID686979 (National Center for Advancing Translational Sciences (NCATS), 2013)
# Hit rate of the full screen: of about 420,000 compounds, about 50,000 (12%) were called active. Inconclusive results (about 26%) are left out. For the sample, actives were picked, then their nearest neighbours and some compounds at random. Unmarked numbers belong to inactive results. Calls follow the shape of the dose curve; as a rule, active = well fitted inhibition curve with a large enough effect; inconclusive = small, poorly fitted or top-dose-only effect; inactive = flat fitted curve, though single readings scatter.
# Experiment: qHTS for Inhibitors of human tyrosyl-DNA phosphodiesterase 1 (TDP1): qHTS in cells in presence of CPT; also: nearly all actives have a fitted effect of over 55% in size
# Settings: chicken DT40 Tdp1-/-;hTDP1 cells + 20 nM CPT, ATP luminescence, 48 h; series mostly up to 46.2 µM; activity change, negative = growth inhibition: at the top concentration
# How it was run: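 Cell growth measured by CellTiter-Glo luminescence after a minimum 48 h, 37 C compound exposure with 20 nM CPT in Tdp1-knockout DT40 cells stably expressing hTDP1, seeded 400/well; qHTS titration format.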
# % is scaled to controls: 0 for no effect and ±100 for the full control effect; potency is read from the fitted curve at half-maximal effect.
SMILES,"activity change, negative = growth inhibition [%]",Potency
O=C(CSC1=Nc2ccccc2C2=NC(CC(=O)NCc3ccco3)C(=O)N12)NCc1ccco1 (configuration not stated),-13.9,–
COc1ccc(CCn2c(=N)c(C(=O)NCc3ccco3)cc3c(=O)n4cccc(C)c4nc32)cc1,–,20.6 µM (active)
Cc1ccc(C)c(NC(=O)C(c2ccccc2)N2CCN(CC(=O)NC3CC3)CC2)c1 (configuration not stated),-36.9,–
C/C(Cc1ccccc1)=N\NC(=O)CNC(=O)c1ccccc1Cl,-4.25,–
COc1ccc(C2=CC(c3cccc(OC)c3)n3nnnc3N2)cc1 (configuration not stated),0.872,–
Cc1cc(C(=O)COc2ccc(Br)cc2F)c(C)n1C1CC1,–,7.31 µM (active)
Cc1cc(NC(=O)CCS(=O)(=O)c2ccc(F)cc2)no1,-0.0242,–
Cc1cccc(N(CC(=O)Nc2ccc(-c3nc4ccc(C)cc4s3)cc2)S(C)(=O)=O)c1,–,13 µM (active)
CCOC(=O)[C@H]1[C@H]2COc3ccc(OC)cc3[C@@H]2N2C(=O)c3ccc(F)cc3NC(=O)[C@@]12C,-2.6,–
COc1ccc(OC)c(Cc2nnc(CCC(=O)NC3CCCC3)o2)c1,24.7,–
COc1ccccc1C(=O)NC(CCSC)C(=O)N1CCN(C(C)=O)CC1 (configuration not stated),-0.07,–
O=C(CSc1nc2ccccc2c(=O)n1CCCO)NC1CC1,-3.57,–
CCN(CC)c1nc(-c2ccccc2)cc(C(F)(F)F)c1C#N,-4.95,–
Cc1ccc(OCC(=O)OCc2cc(=O)n3nc(C4CC4)sc3n2)cc1C,4.85,–
O=C(CSc1ncnc2scc(-c3ccccc3)c12)NCc1ccc2c(c1)OCO2,-4.93,–
COc1ccc(CNC(=O)COc2cccnc2[N+](=O)[O-])cc1,-4.32,–
C=CCC1(CC=C)CCCN1C(=O)CC1C(=O)NCCN1Cc1ccccc1OC (configuration not stated),-23.7,–
COC(=O)c1ccc(NC(=O)c2cccc3c2C(=O)N(C2CCCCC2)C3)cc1,-1.27,–
Cc1cccc(-c2cnc(C(O)c3ccc4ccccc4c3)[nH]2)c1 (configuration not stated),–,20.6 µM (active)
Cc1ccc2nsnc2c1NC(=O)c1ccccc1[N+](=O)[O-],-0.576,–
COc1cccc(N(CC(=O)NC2CCCC2)C(=O)Cn2nnc(-c3ccc(C)o3)n2)c1,5.02,–
Cc1cc(C(=O)NNC(=O)CCC2CCCCC2)c(C)o1,1.89,–
CC(C)(C)C1CCc2c(sc(NC(=O)c3ccccc3F)c2C(=O)N2CCCCC2)C1 (configuration not stated),–,16.4 µM (active)
COCCn1c(C)cc(C(=O)CSc2nnc(C3CC3)n2C2CC2)c1C,-5,–
COc1ccc(NC(=O)CN(C)C(=O)CC2CCCCC2)cc1,1.32,–

SMILES,"activity change, negative = growth inhibition [%]",Potency
CCN(C(=O)Nc1cccc2ccccc12)c1ccccc1,–,23.1 µM (active)
C=Cn1cc[n+](CC(=O)c2ccc(OC)c(OC)c2)c1,-2,–
Cc1cc(NC(=O)CCC(=O)N(c2cccc(F)c2)C(C(=O)NC2CCCC2)c2ccncc2)no1 (configuration not stated),-3.74,–
COc1ccccc1-c1nc(N2CCN(C)CC2)c2ccccc2n1,7.98,–
CCn1ccnc1C[C@@H]1COc2ccccc2O1,-1.49,–
O=C(Nc1cccc(F)c1)NC1CCCCCCC1,–,18.4 µM (active)
COc1ccc(CC(N)C(=O)NC2C(O)[C@H](n3cnc4c(N(C)C)ncnc43)O[C@@H]2CO)cc1 (some centres not stated),–,17.6 µM (active)
O=C(O)c1cccc(NC(=O)c2cc(-c3cccc(Cl)c3)nc3ccccc23)c1,9.84,–
COc1ccc(CN2C3CCCC2CC(NC(=O)c2cccc(F)c2)C3)cc1 (configuration not stated),-14.7,–
CCOc1ccc(S(=O)(=O)N(CC(=O)NCCSCc2ccc(C)cc2)c2ccccc2)cc1,-7.56,–
Cc1noc(C)c1NC(=O)Nc1ccc2c(c1)C(=O)N([C@H](C)CO)C[C@H](C)[C@@H](CN(C)C(=O)Nc1ccccc1)O2,4.33,–
O=C(NN=Cc1ccc(N2CCOCC2)cc1)c1cc2ccccc2cc1O,-27.4,–
O=C(CSc1n[nH]c(-c2cccs2)n1)N1CCCCC1,0.0429,–
O=C(CCc1ccc(S(=O)(=O)NC2CCCCC2)cc1)NCc1ccccc1,-18.8,–
CCn1c(SCC(=O)N/N=C/C=C/c2ccccc2[N+](=O)[O-])nnc1-c1ccccc1,-26.3,–
CN(C)CCCNC(=O)c1cc(C(=O)Cc2ccc(Cl)cc2)c[nH]1,-24,–
O=c1c(-c2cccc(Cl)c2)c[nH]n1-c1ccccc1,7.4,–
Cc1cc(C)cc(NC(=O)CSc2nc(=O)n(CCN3CCOCC3)c3c2CCC3)c1,17.9,–
CC(C)Cn1c(=O)c2ccccc2n2c(CCC(=O)NCc3ccccn3)nnc12,-9.44,–
COc1ccc(C(C)C)cc1-c1ccc2nncn2c1,-1.77,–
CCn1c(=S)[nH]c2cc(S(=O)(=O)N3CCOCC3)ccc21,13.2,–
Cc1nn(CC(=O)Nc2ccc(F)cc2)c(=O)c2ccccc12,0.617,–
Cc1ccc(CN2C(=O)CCC2C(=O)NCCCN2CCCCC2C)cc1 (configuration not stated),-1.28,–
O=C(NCc1cccnc1)c1ccccc1NC(=O)c1c(F)cccc1F,-10.2,–
Cc1ccc(S(=O)(=O)N2CCN(C(=O)COC(=O)CNC(=O)c3ccc(C(C)(C)C)cc3)CC2)c(C)c1,-6.02,–

SMILES,"activity change, negative = growth inhibition [%]",Potency
O=C(COC(=O)c1ccncc1)Nc1ccc2c(c1)OCO2,2.53,–
Cc1cc(Cl)ccc1OCc1nc(-c2ccncc2)no1,-25.7,–
O=C(O)CC1(CC(=O)Nc2cccc(C(F)(F)F)c2)CCCC1,-2.74,–
CCc1ccc(NC(=O)CCNS(=O)(=O)c2cccs2)cc1,-1.58,–
Cc1cc(C)c(C)c(S(=O)(=O)Nc2cccnc2)c1C,2.32,–
CCOC(=O)C1=C(C)NC(=S)NC1c1cccs1 (configuration not stated),2.09,–
CC(=NNC(=O)c1ccc2nc[nH]c2c1)c1ccc(Br)cc1,-16.2,–
CC(C)OC(=O)C(C#N)c1nc2ccccc2nc1N1CCN(Cc2ccccc2)CC1 (configuration not stated),–,23.1 µM (active)
O=C(NC1CCCC1)C1CC(=O)N(c2ccc(F)cc2)C1 (configuration not stated),-1.64,–
COc1cc(C=O)ccc1Oc1nnnn1-c1ccccc1,13.2,–
COCCC(=O)Nc1ccc2c(c1)CN(C(=O)CCOC)CC2,-9.78,–
CCOC(=O)[C@H]1[C@H]2COc3ccc(Br)cc3[C@@H]2N2C(=O)CN(C)C(=O)[C@@]12C,-17.3,–
Cn1c(=S)sc2ccc3ccccc3c21,-11.6,–
O=C(O)C1CCCCC1C(=O)N1CCN(S(=O)(=O)c2ccc(F)cc2)CC1 (configuration not stated),12.7,–
OC(COCC1COc2ccccc2O1)CN1CCN(c2ccc(F)cc2)CC1 (configuration not stated),–,13 µM (active)
Cc1ccc(NC(=O)CSc2nnc(COc3ccccc3C)o2)cc1,-0.121,–
CC(OC(=O)c1ccc(Cl)cc1O)C(=O)NCCC1=CCCCC1 (configuration not stated),-9.5,–
COc1ccc2c(c1)SC(C)CC2=O (configuration not stated),-1.56,–
COC(=O)c1ccc(-c2nc3cc(NC(C)=O)ccc3o2)cc1,-5.85,–
CC(C)(C)C(=O)Nc1c(Br)c(C2CC2)nn1-c1ccccc1,-3.25,–
CCN1C(=O)[C@H]2[C@@H](c3ccc(C(F)(F)F)cc3)N[C@]3(CCCN(Cc4ccc(Br)cc4)C3=O)[C@H]2C1=O,–,13 µM (active)
CN=C1S/C(=C\c2c(OC)cc(OC)cc2OC)C(=O)N1C,12.4,–
CCn1c(C(O)c2cc(OC)ccc2OC)nc2ccccc21 (configuration not stated),12,–
O=C(NNC(=O)C1CCN(c2ncccn2)CC1)c1ccccc1,-3.34,–
CCCNC(=O)C[C@@H]1CC[C@@H]2[C@H](COC[C@H](O)CN2C(=O)c2cc(Cl)cc(Cl)c2)O1,15.3,–

SMILES,"activity change, negative = growth inhibition [%]",Potency
Oc1ccc(/C=N/Nc2ccc(C(F)(F)F)cn2)cc1O,–,2.91 µM (active)
O=C(COc1ccc(F)cc1)N(CC1=CCS(=O)(=O)C1)c1ccccc1,-20.9,–
Cc1cccc(N2CCN(C(=O)CCn3c(=O)c4cccn4c4cccnc43)CC2C)c1 (configuration not stated),–,3.66 µM (active)
COc1ccc(N2CCN(C3=NS(=O)(=O)C(c4cccc(Br)c4)=C3C)CC2)cc1,-29.2,–
COCCCN1C(=O)C(CC(=O)NCc2cccs2)CC(C(=O)N2CCOCC2)=C1C (configuration not stated),-3.22,–
CN=C(c1ccccc1)c1c(C)cccc1C,-7.69,–
CCOc1ccc(C(=O)c2cn(Cc3ccccc3OC)c3ccc(F)cc3c2=O)cc1,–,16.4 µM (active)
CCOC(=O)[C@H](CCc1ccccc1)N[C@@H](C)C(=O)N1CC2(C[C@H]1C(=O)O)SCCS2,-0.389,–
NC(N)=N/N=C/c1ccc(Cl)c([N+](=O)[O-])c1,–,11.6 µM (active)
CC(OC(=O)CN1C(=O)C2CCCCC2C1=O)C(=O)Nc1ncc(Cl)cc1Cl (configuration not stated),-15.3,–
Cc1cc(C)c(NC(=O)C[N+](C)(C)CC(O)COc2cccc3ccccc23)c(C)c1 (configuration not stated),–,18.4 µM (active)
CC(C)=CCN1CCN(Cc2cc3ccccc3[nH]2)CC1CCO (configuration not stated),-6.87,–
O=C(NC(=S)NC1CCS(=O)(=O)C1)c1cccc([N+](=O)[O-])c1 (configuration not stated),-1.95,–
Cc1ccc(C(=O)NCCc2nnc(SCC(=O)Nc3cccc(C(=O)O)c3)n2C)cc1,0.587,–
Cc1nc2c(-c3ccccc3)c(C)[nH]n2c(=O)c1Cl,-0.299,–
Cc1ccccc1Nc1c([N+](=O)[O-])ccc2nonc12,5.39,–
CC(C)=C1C2CCC1C1C(=O)N(NC(=O)c3ccco3)C(=O)C21 (configuration not stated),1.68,–
Cc1cc(=O)oc2cc(OC(C)C(=O)NCCc3ccc(S(N)(=O)=O)cc3)ccc12 (configuration not stated),-6.95,–
COC(=O)COc1ccc2c(=O)c(Oc3ccccc3Br)coc2c1,9.84,–
COc1cccc(N2C(=O)CN(Cc3ccccc3)C2=S)c1,-10.6,–
CCCCN1C(N)=NC[C@@H]1Cc1ccccc1,–,7.31 µM (active)
ClC/C=C/C[n+]1ccccc1Cl,-26.5,–
